Results filed as inconclusive are left out. Activity calls are given as the source filed them. The calls were made as follows: active = hit-call score of the fitted dose curve at least 0.9, where 1 is the maximum; inconclusive = response in the unintended direction; inactive = score below 0.9.
Biological target: human Peroxisome Proliferator-activated Receptor alpha (PPARa), PPARA (gene 5465) (UniProt Q07869)
Test: ATG_PPARa_TRANS: Attagene TRANS-FACTORIAL HepG2 Assay for human Peroxisome Proliferator-activated Receptor alpha (PPARa) (AID 2283001);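 as to AC50: potency for gain of reporter signal over DMSO so agonist or activator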
Method: ATG_TRANS is a cell-based, multiplexed-readout assay that uses HepG2, a human liver cell line, with measurements taken at 24 hours after chemical dosing in a 24-well plate.ATG_PPARa_TRANS is one of 30 assay component(s) measured or calculated from the ATG_TRANS assay. It is designed to make measurements of mRNA induction, a form of inducible reporter, as detected with fluorescence intensity signals by Reverse transcription polymerase chain reaction (RT-PCR) and Capillary electrophoresis technology.Data from the assay component ATG_PPARa_TRANS was analyzed into 1 assay endpoint. This assay endpoint, ATG_PPARa_TRANS, was analyzed in the positive analysis fitting direction relative to DMSO as the negative control and baseline of activity. Using a type of inducible reporter, measures of mRNA for gain-of-signal activity can be used to understand the reporter gene at the transcription factor-level as they relate to the gene PPARA. Furthermore, this assay endpoint can be referred to as a primary readout, because this assay has produced multiple assay endpoints where this one serves a reporter gene function. To generalize the intended target to other relatable targets, this assay endpoint is annotated to the nuclear receptor intended target family, where the subfamily is non-steroidal.
Human liver HepG2 cells are transiently transfected with multiple reporter transcription units (MRTUs) in 6-well plates using FuGene 6 reagent (Roche; 3 ml FuGene/1 mg DNA). The MRTU constructs are regulated by a cis-regulating element (promoter). […] A major difference between the CIS and TRANS system is that in CIS activities of endogenous TFs are measured, whereas the TRANS assay evaluates changes in activities of exogenous, chimeric NR-Gal4 proteins. […] At the end of 24 hour incubation, total RNA was isolated using TriZol reagent (Invitrogen). The isolated RNA is then reverse-transcribed using oligo(dT) primer and Mo-MLV reverse transcriptase (Invitrogen) with DNAse I (Ambion) treatment for 30 min. The one-tenth of the produced cDNA was amplified by PCR using Taq DNA polymerase (Invitrogen) and two reporter sequence-specific primers. The PCR products were fluorescently labeled by primer extension with 6-arboxyfluorescein (6-FAM) 5'-labeled reporter sequence-specific primer (2 min at 95 C, 20 s at 68 C and 10 min at 72 C) and these products were digested with 5U of HpaI (New England Biolabs) for 2h at 37 C. The fragments were purified using Qiaquick PCR columns (Qiagen), analyzed on an ABI 3130xL genetic analyzer (Applied Biosystems) with peak positions identified by using a set of X-rhodamine (ROX)-labeled MapMarker1000 molecular weight standards (BioVentures). The raw capillary electrophoresis data was processed using Attagraph software (Attagene).

Chain of human Peroxisome Proliferator-activated Receptor alpha (PPARa), PPARA (gene 5465) (Q07869 whole entry, looked up): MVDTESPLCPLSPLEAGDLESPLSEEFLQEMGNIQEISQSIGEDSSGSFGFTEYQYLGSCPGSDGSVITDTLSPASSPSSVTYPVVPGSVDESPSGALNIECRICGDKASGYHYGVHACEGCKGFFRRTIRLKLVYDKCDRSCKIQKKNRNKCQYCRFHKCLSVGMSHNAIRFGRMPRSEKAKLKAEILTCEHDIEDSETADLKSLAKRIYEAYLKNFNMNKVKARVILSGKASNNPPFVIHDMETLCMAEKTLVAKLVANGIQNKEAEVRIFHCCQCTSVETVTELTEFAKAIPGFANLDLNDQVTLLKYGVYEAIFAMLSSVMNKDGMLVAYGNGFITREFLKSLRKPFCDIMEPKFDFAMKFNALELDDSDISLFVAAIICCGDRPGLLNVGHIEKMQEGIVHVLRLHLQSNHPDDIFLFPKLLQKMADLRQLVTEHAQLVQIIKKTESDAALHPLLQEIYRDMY

Row | SMILES | outcome | AC50
1 | CCN(CC)c1cccc(C)c1 | inactive | –
2 | O=C1c2ccccc2C(=O)c2cc(S(=O)(=O)O)ccc21 | inactive | –
3 | CC(=O)c1ccc(S(=O)(=O)NC(=O)NC2CCCCC2)cc1 | inactive | –
4 | CC(C)c1cccc(C(C)C)c1N | inactive | –
5 | CCCC=C(C=O)CC | inactive | –
6 | COC(=O)CC(C)CCC=C(C)C (stereo not given) | inactive | –
7 | c1ccc2cnccc2c1 | inactive | –
8 | CC(CCC(=O)O)(c1ccc(O)cc1)c1ccc(O)cc1 | inactive | –
9 | CC1=NN(c2ccc(S(=O)(=O)O)cc2)C(=O)C1N=Nc1ccccc1 (stereo not given) | inactive | –
10 | O=C(Cl)c1c(Cl)c(Cl)c(C(=O)Cl)c(Cl)c1Cl | inactive | –
11 | CCC(C)(O)CCCC(C)C (stereo not given) | inactive | –
12 | CCCCC(C=O)CC (stereo not given) | inactive | –
13 | Oc1ccccc1Cc1ccccc1O | inactive | –
14 | CCCCCC[C@@H](O)C/C=C\CCCCCCCC(=O)OCC(O)CO (stereo not given in full) | – | 15.3 µM (active)
15 | Cc1c[nH]c(=O)[nH]c1=O | inactive | –
16 | CC(C)CCCCCOC(=O)CS | inactive | –
17 | C[N+](C)(C)CCCNS(=O)(=O)C(F)(F)C(F)(F)C(F)(F)C(F)(F)C(F)(F)C(F)(F)C(F)(F)C(F)(F)F | inactive | –
18 | CCC(C)N (stereo not given) | inactive | –
19 | CCCC(C)C(=O)OCC (stereo not given) | inactive | –
20 | O=C(O)C1CCC(C(=O)O)CC1 (stereo not given) | inactive | –

Row | SMILES | outcome | AC50
21 | c1ccc2sc(SSN3CCOCC3)nc2c1 | inactive | –
22 | CCCCCCCCCCCCC | inactive | –
23 | C=CC(=O)OCC(C)OCC(C)OCC(C)OC(=O)C=C (stereo not given) | inactive | –
24 | Oc1c(Cl)cc(Cl)c(Cl)c1Cl | – | 27.2 µM (active)
25 | C=C(C)C1CC=C(C)CC1 (stereo not given) | inactive | –
26 | Oc1ccc(-c2ccccc2)c(Cl)c1 | – | 41.1 µM (active)
27 | C=C(C)OC(C)=O | inactive | –
28 | CC(=O)CCC=C(C)C | inactive | –
29 | CCOC(=O)OC(=O)OCC | inactive | –
30 | C=CC(=O)OCCCCCCCCCC | inactive | –
31 | CC(C)c1ccc2ncccc2c1 | inactive | –
32 | COC(C=C(C)CCC=C(C)C)OC | inactive | –
33 | C=CC(=O)OCCCCCCCC(C)C | inactive | –
34 | CCOC(=O)c1ccccc1C | inactive | –
35 | O=C(O)CCC(=O)O | inactive | –
36 | CCCCCCCOC(=O)c1ccc(O)cc1 | inactive | –
37 | CC(=O)OC/C=C(/C)CCC=C(C)C | inactive | –
38 | CCOB(OCC)OCC | inactive | –
39 | O=C(O)/C=C/c1ccccc1 | inactive | –
40 | CC/C=C\C/C=C\C/C=C\CCCCCCCC(=O)OC | – | 30.4 µM (active)
